The source of these data is the supplement of paper PMC12582362.

Structures can show the parent of a compound that is named as a salt. Among all 1,500 compounds or so, about 30 (2%) showed activity. What follows is part of a selection rich in actives, with near analogues and random picks from the rest. Values without a mark were called inactive.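 The calls were made as follows: active = robust z-score below -2; a few such results were not called.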

For the assay, the system named is optoTopBP1 Flp-In 293 T-REx (HEK293) cells. Briefly: light-induced TopBP1 condensate (nuclear foci) count, plate-normalised robust z-score vs non-control wells; higher = more TopBP1 condensates (negative = condensation inhibitor), active = hit call of the paper. As to conditions: 10 µM; incubation time 2 h.
Take `CC(C)(S)C(N)C(=O)O` (racemic) [D,L-Penicillamine]: the “light-induced TopBP1 condensate (z-score)” value was 1.98. With `CN[C@@H]1[C@H](O[C@H]2[C@H](O[C@H]3[C@H](O)[C@@H](O)[C@H](N=C(N)N)[C@@H](O)[C@@H]3N=C(N)N)O[C@@H](C)[C@]2(O)C=O)O[C@@H](CO)[C@H](O)[C@H]1O` [Streptomycin sulfate], the “light-induced TopBP1 condensate (z-score)” value was -0.213.

Consider `COC(=O)C1=C(C)NC(C)=C(C(=O)O[C@H]2CCN(Cc3ccccc3)C2)[C@H]1c1cccc([N+](=O)[O-])c1` [Barnidipine Hydrochloride], for which the “light-induced TopBP1 condensate (z-score)” value was -1.06. For `Cn1cc(C(=O)[C@@H]2CCc3[nH]cnc3C2)c2ccccc21` [Ramosetron hydrochloride], the “light-induced TopBP1 condensate (z-score)” value was -0.549. Turning to `Cc1cc(C(C)(C)CC(C)(C)C)ccc1OCCOCC[N+](C)(C)Cc1ccccc1` [Methyl benzethonium chloride], the “light-induced TopBP1 condensate (z-score)” value is -0.593. For `COCC(=O)O[C@]1(CCN(C)CCCc2nc3ccccc3[nH]2)CCc2cc(F)ccc2[C@@H]1C(C)C` [Mibefradil], the “light-induced TopBP1 condensate (z-score)” value is -2.07 (active).

In the case of `C[C@H](O)[C@H](O)[C@H]1CNc2[nH]c(N)nc(=O)c2N1` [Sapropterin dihydrochloride], the “light-induced TopBP1 condensate (z-score)” value was 0.574. Turning to `CCCNC(C)(C)C(=O)Nc1ccccc1C` [Quatacaine], the “light-induced TopBP1 condensate (z-score)” value was -0.106.

As to `COc1cc(C(=O)NCc2ccc(OCCN(C)C)cc2)cc(OC)c1OC` [Trimethobenzamide hydrochloride], the “light-induced TopBP1 condensate (z-score)” value was -0.218. As for `CC(=O)OC[C@H]1O[C@@H](n2ncc(=O)[nH]c2=O)[C@H](OC(C)=O)[C@@H]1OC(C)=O` [Azaribine], the “light-induced TopBP1 condensate (z-score)” value is 0.84. On to `CC(C)N1CCN(c2ccc(OCC3COC(Cn4cncn4)(c4ccc(Cl)cc4Cl)O3)cc2)CC1` (centres undefined) [Terconazole], for which the “light-induced TopBP1 condensate (z-score)” value was -0.114. Take `CC(C)(C)NC[C@H](O)COc1ccccc1C1CCCC1` [Penbutolol sulfate]: the “light-induced TopBP1 condensate (z-score)” value is -0.793. Consider `CCCC(=O)N1CCCN(c2nc(N)c3cc(OC)c(OC)cc3n2)CC1` [Bunazosin hydrochloride], for which the “light-induced TopBP1 condensate (z-score)” value was 0.537. Consider `N[C@@H]1CCCCN(c2c(F)cc3c(=O)c(C(=O)O)cn(C4CC4)c3c2Cl)C1` [Besifloxacin hydrochloride], for which the “light-induced TopBP1 condensate (z-score)” value is -0.0694. Turning to `CNCC[C@@H](Oc1ccccc1C)c1ccccc1` [Tomoxetine hydrochloride], the “light-induced TopBP1 condensate (z-score)” value is -1.4. For the molecule `CC(=O)N[C@H]1[C@H]([C@H](O)[C@H](O)CO)OC(C(=O)O)=C[C@@H]1NC(=N)N` [Zanamivir], the “light-induced TopBP1 condensate (z-score)” value was -0.513. Consider `CCc1oc2ccccc2c1C(=O)c1ccc(O)cc1` [Benzarone], for which the “light-induced TopBP1 condensate (z-score)” value is 1.57. To `Cc1cc(/C=C/c2ccc3cc(N(C)C)ccc3[n+]2C)c(C)n1-c1ccccc1` [Pyrvinium pamoate] belongs -4.74 (active); to `CC(COc1ccccc1)NC(C)C(O)c1ccc(O)cc1` (centres undefined) [Isoxsuprine hydrochloride], -0.14; to `CC(=O)OCC(=O)[C@@]1(O)[C@H](C)C[C@H]2[C@@H]3CCC4=CC(=O)C=C[C@]4(C)[C@@]3(F)[C@@H](O)C[C@@]21C` [Dexamethasone acetate], 0.214.

On to `CCC[C@@H]1C[C@@H](C(=O)N[C@@H]([C@H]2O[C@H](SC)[C@H](O)[C@@H](O)[C@H]2O)[C@H](C)Cl)N(C)C1` [Clindamycin hydrochloride], for which the “light-induced TopBP1 condensate (z-score)” value was 0.556. `C[C@H]1[C@@H](O)O[C@@H]2O[C@@]3(C)CC[C@H]4[C@H](C)CC[C@@H]1[C@@]24OO3` [Artenimol]: the “light-induced TopBP1 condensate (z-score)” value was 0.222. For `CC(C(=O)O)c1ccc(C(=O)c2cccs2)cc1` (stereo not drawn) [Suprofen], the “light-induced TopBP1 condensate (z-score)” value was -0.434. For `CC(NCCC(c1ccccc1)c1ccccc1)c1ccccc1` (centres undefined) [Fendiline hydrochloride], the “light-induced TopBP1 condensate (z-score)” value was -2.06 (active). For the molecule `CC(=O)OCC(=O)[C@@]1(O)CC[C@H]2[C@@H]3CCC4=CC(=O)C=C[C@]4(C)[C@@]3(F)[C@@H](O)C[C@@]21C` [Isoflupredone acetate], the “light-induced TopBP1 condensate (z-score)” value was 0.491.

`C[C@H]1O[C@@H](O[C@H]2[C@@H](O)C[C@H](O[C@H]3[C@@H](O)C[C@H](O[C@H]4CC[C@@]5(C)[C@H](CC[C@@H]6[C@@H]5C[C@@H](O)[C@]5(C)[C@@H](C7=CC(=O)OC7)CC[C@]65O)C4)O[C@@H]3C)O[C@@H]2C)C[C@H](O)[C@@H]1O` [Digoxin]: the “light-induced TopBP1 condensate (z-score)” value was -2.42 (active). As for `Nc1ncn(C2OC(CO)C(O)C2O)c(=O)n1` (stereo not drawn) [Azacytidine-5], the “light-induced TopBP1 condensate (z-score)” value was 0.0662. `CCCCCCCCCCCCCCCC[N+](C)(C)CCN(Cc1ccc(OC)cc1)c1ncccn1` [Thonzonium bromide]: the “light-induced TopBP1 condensate (z-score)” value was -2.49 (active). Take `O=C(O)CCNC(=O)c1ccccc1` [Betamipron]: the “light-induced TopBP1 condensate (z-score)” value is -0.17.

As to `CC(C)[C@H]1CC[C@H](C(=O)N[C@H](Cc2ccccc2)C(=O)O)CC1` [Nateglinide], the “light-induced TopBP1 condensate (z-score)” value was -0.706. In the case of `CN(C)C(=O)COC(=O)Cc1ccc(OC(=O)c2ccc(NC(=N)N)cc2)cc1` [Camostat mesylate], the “light-induced TopBP1 condensate (z-score)” value was -0.369. With `CC(=O)N[C@@H](CC(=O)N[C@@H](CCC(=O)O)C(=O)O)C(=O)O` [Spaglumic acid], the “light-induced TopBP1 condensate (z-score)” value was 1.44.

Turning to `CC[C@@]1(O)C(=O)OCc2c1cc1n(c2=O)Cc2cc3c(CN(C)C)c(O)ccc3nc2-1` [Topotecan], the “light-induced TopBP1 condensate (z-score)” value was -2.31 (active). Regarding `Nc1ccc2cc3ccc(N)cc3nc2c1` [Proflavine hemisulfate], the “light-induced TopBP1 condensate (z-score)” value was -6.85 (active). On to `CCOc1ccccc1C(N)=O` [Ethenzamide], for which the “light-induced TopBP1 condensate (z-score)” value is -0.0402. In the case of `O=C1c2c(O)cccc2Cc2cccc(O)c21` [Anthralin], the “light-induced TopBP1 condensate (z-score)” value is -0.589. Consider `CCC1(c2ccccc2)NC(=O)N(C)C1=O` (centres undefined) [Mephenytoin], for which the “light-induced TopBP1 condensate (z-score)” value is 0.477. Turning to `Cn1nnc2c(C(N)=O)ncn2c1=O` [Temozolomide], the “light-induced TopBP1 condensate (z-score)” value was -0.835. As for `C[C@]12CCC(=O)C=C1C=C[C@@H]1[C@@H]2CC[C@@]2(C)[C@H]1CC[C@@]21CCC(=O)O1` [Canrenone], the “light-induced TopBP1 condensate (z-score)” value was 0.252. The figure for `N[C@H](Cc1ccccc1)C(=O)O` [D-phenylalanine] is -1.1; for `CC(C)(C)C(=O)OCOC(=O)[C@@H]1N2C(=O)[C@@H](/N=C/N3CCCCCC3)[C@H]2SC1(C)C` [Pivmecillinam hydrochloride] it is 0.64. The figure for `CO[C@@H]1[C@@H](O[C@@H]2O[C@H](C)[C@@H](O[C@H]3C[C@@](C)(O)[C@@H](O)[C@H](C)O3)[C@H](N(C)C)[C@H]2O)[C@@H](CC=O)C[C@@H](C)[C@@H](O[C@H]2CC[C@H](N(C)C)[C@@H](C)O2)/C=C/C=C/C[C@@H](C)OC(=O)C[C@H]1OC(C)=O` [Acetyl spiramycin] is -0.0623. The figure for `Nc1c2ccccc2nc2ccccc12` [Aminacrine] is -2.02. `O=C(O)c1cc(/N=N/c2ccc(S(=O)(=O)Nc3ccccn3)cc2)ccc1O` [Sulfasalazine]: the “light-induced TopBP1 condensate (z-score)” value is -0.0783. Regarding `CN(C)c1cc(NC(=O)CNC(C)(C)C)c(O)c2c1C[C@H]1C[C@H]3[C@H](N(C)C)C(O)=C(C(N)=O)C(=O)[C@@]3(O)C(O)=C1C2=O` [Tigecycline], the “light-induced TopBP1 condensate (z-score)” value is 0.904.

For the molecule `C[N+](C)(C)C[C@H](O)CC(=O)[O-]` [Levocarnitine], the “light-induced TopBP1 condensate (z-score)” value was 0.0352. As for `Cc1cc2nc3ccc(N(C)C)cc3[s+]c2cc1N` [Tolonium chloride], the “light-induced TopBP1 condensate (z-score)” value is -9.72 (active). As to `CC(C)(CO)C(O)C(=O)NCCCO` (centres undefined) [Panthenol (D)], the “light-induced TopBP1 condensate (z-score)” value is 0.585.

Regarding `CC(C)(C)NCC(O)CSc1nc(-c2ccc(C(N)=O)s2)cs1` (centres undefined) [Arotinolol hydrochloride], the “light-induced TopBP1 condensate (z-score)” value is -0.455.

On to `COc1cc(C(=O)NC2CCCNC2)cc(OC)c1OC` (stereo not drawn) [Troxipide], for which the “light-induced TopBP1 condensate (z-score)” value is -0.997. For `COC(=O)Nc1nc2cc([S+]([O-])c3ccccc3)ccc2[nH]1` (centres undefined) [Oxfendazol], the “light-induced TopBP1 condensate (z-score)” value was 0.733.

In the case of `Cc1ccc(C(=O)c2cc(O)c(O)c([N+](=O)[O-])c2)cc1` [Tolcapone], the “light-induced TopBP1 condensate (z-score)” value was -0.692.

Consider `CC1(C)O[C@@H]2C[C@H]3[C@@H]4CCC5=CC(=O)C=C[C@]5(C)[C@H]4[C@@H](O)C[C@]3(C)[C@]2(C(=O)CO)O1` [Desonide], for which the “light-induced TopBP1 condensate (z-score)” value was -0.951. Take `CNCC[C@@H](Oc1cccc2ccccc12)c1cccs1` [(R)-Duloxetine hydrochloride]: the “light-induced TopBP1 condensate (z-score)” value is -1.75. With `O=C(CCCl)NCc1ccccc1` [Beclamide], the “light-induced TopBP1 condensate (z-score)” value was 0.736. In the case of `N=C(NCCCCCCNC(=N)NC(=N)Nc1ccc(Cl)cc1)NC(=N)Nc1ccc(Cl)cc1` [Chlorhexidine], the “light-induced TopBP1 condensate (z-score)” value is 0.68. Take `COc1ccc(CN(CCN(C)C)c2ccccn2)cc1` [Pyrilamine maleate]: the “light-induced TopBP1 condensate (z-score)” value was -1.49. For the molecule `CC1=C(C)C(=O)C(C(CCCCCC(=O)O)c2ccccc2)=C(C)C1=O` (stereo not drawn) [Seratrodast], the “light-induced TopBP1 condensate (z-score)” value was -1.1. To `O=C(O)COc1nn(Cc2ccccc2)c2ccccc12` [Bendazac] belongs -0.242.
